Hits are enriched below; roughly 4.8% of the tested compounds scored in any of these assays.
HepG2 tox: qHTS for Inhibitors of TGF-b: Cytotox Counterscreen; HepG2 CAGA-GFP viability, ATP luminescence, 18 h; Potency, µM (top dose mostly 46.1 µM), for inactives: at the top dose activity change, negative = cytotoxicity, hits mostly cytotoxic; actives 0.76% (n = 410,000); AID 588856, 2011; also: potency is read from the fitted curve at half-maximal effect
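HepG2 CAGA-GFP cells (1000/well, DMEM with 1% FBS) received compound, then TGF-beta at 500 pg/mL final, and were incubated 18 hours at 37 degrees C. Viability was read by CellTiter-Glo luminescence. Media-only wells were set as complete cell-killing and DMSO as no toxicity.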
ATXN2 expr inh: Primary qHTS for Inhibitors of ATXN expression; HEK-293 ATXN2-luciferase reporter, luminescence, 24 h; Potency, µM (doses to about 57 µM), without a hit: at the top dose activity change, negative = inhibition, most hits filed as inhibitors; actives 0.72% (n = 360,000); AID 1745845, 2022; also: potency is read from the fitted curve at half-maximal effect; % is scaled to controls: 0 for no effect and ±100 for the full control effect; nearly all actives have a fitted effect of over 55% in size
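qHTS (up to 57 uM final) was run with 24 h compound exposure of reporter cells at 37 °C. Each well was multiplexed: SteadyGlo luminescence measured ATXN2-luciferase expression after a fluorogenic Gly-Phe-AFC viability readout (25 uM final).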
D3 antag: qHTS of D3 Dopamine Receptor Antagonist: qHTS; actives 2.5% (n = 360,000); max response, negative = inhibition, %; D3R cells, DiscoveRx beta-arrestin luminescence, antagonist mode; active compounds read low; D(3) dopamine receptor (Homo sapiens), P35462; in the data active = max response below about -50%; inconclusive = no clear call, values can overlap the other calls; also: % is scaled to controls: 0 for no effect and ±100 for the full control effect
Target sequence (P35462 whole entry, looked up): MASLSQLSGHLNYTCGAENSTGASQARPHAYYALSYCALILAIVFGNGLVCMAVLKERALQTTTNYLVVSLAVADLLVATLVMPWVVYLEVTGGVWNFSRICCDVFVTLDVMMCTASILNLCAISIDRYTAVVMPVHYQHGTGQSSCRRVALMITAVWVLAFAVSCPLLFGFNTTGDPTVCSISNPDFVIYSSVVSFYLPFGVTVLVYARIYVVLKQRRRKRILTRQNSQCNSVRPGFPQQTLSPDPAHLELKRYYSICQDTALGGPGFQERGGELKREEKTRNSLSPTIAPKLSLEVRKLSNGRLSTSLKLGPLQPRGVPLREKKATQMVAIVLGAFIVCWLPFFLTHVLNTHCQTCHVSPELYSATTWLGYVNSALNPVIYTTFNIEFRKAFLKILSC
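Cells expressing the human receptor were seeded at 1500 cells/well, incubated overnight at 37 degrees C in 5% CO2, then exposed to library compounds with dopamine controls for 90 minutes at 37 degrees C before luminescent detection.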
TGFb inhibitor: qHTS for Inhibitors of TGF-b | HepG2 CAGA-GFP TGF-b/SMAD3 reporter, GFP fluorescence, 18 h; TGF-beta stimulated, 500 pg/mL final | Potency, µM (series often up to 46.1 µM), without a hit: at the top dose activity, negative = inhibition, actives largely listed as inhibitors | actives 1.2% (n = 410,000) | AID 588855, 2011; also: potency is read from the fitted curve at half-maximal effect; % is scaled to controls: 0 for no effect and ±100 for the full control effect; nearly all actives have a fitted effect of over 65% in size
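Using HEPG2 CAGA-GFP reporter cells at 1000 cells/well, we pinned test compounds, stimulated with recombinant TGF-beta (500 pg/mL final) and measured total well GFP after 18 h.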
S2 tox: Viability Counterscreen for Primary qHTS for Inhibitors of ATXN expression; actives 0.49% (n = 400,000); Potency, µM (doses to about 56.7 µM), most hits filed as cytotoxic; AID 651635, 2014; S2 cells (HEK-293 line with an ATXN2-luciferase reporter) viability, CellTiter-Fluor protease fluorescence, 24 h; also: potency is read from the fitted curve at half-maximal effect; nearly all actives have a fitted effect of over 40% in size
D3 ag: qHTS of D3 Dopamine Receptor Agonist: qHTS; AID 652048, 2013; actives 0.58% (n = 410,000); D3R DiscoveRx beta-arrestin cells, luminescence, 90 min; max activation, %; D(3) dopamine receptor (Homo sapiens), P35462; in the data active = max activation above about 30%; also: 0% is about no effect
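Agonist mode: compounds and dopamine controls were applied to plated cells for 90 min at 37 degrees C after an overnight attachment at 1500 cells/well. Luminescent read-out followed 30 - 60 minutes at room temperature with DiscoveRx detection reagent.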
The depositor's hits bear a star; i = inactive; ? = inconclusive; . = no result given; ! = not active in a repeat; [ ] = dose if it differs, or a comment. Unless noted, calls follow the shape of the dose curve; as a rule, active = well fitted curve in the direction sought with a large enough effect; inconclusive = small, poorly fitted or top-dose-only effect, or another doubt; inactive = no such curve, though single readings can be large; an effect the other way counts as inactive or inconclusive.

SMILES	HepG2 tox	ATXN2 expr inh	D3 antag	TGFb inhibitor	S2 tox	D3 ag
CCC1(O)C(=O)OCc2c1cc1n(c2=O)Cc2cc3cc(O)ccc3nc2-1 (configuration not stated)	1%	-74%	-19	?	.	-24
O=Nc1c(O)c2ccccc2c2ccccc12	2.8µM*	7.9µM*	-4	2.2µM*	16µM*	14
CCCCCc1cc(O)c2c3c(c(=O)oc2c1)CN(C)CC3	10µM*	-12%	-16	?	i	-14
COc1ccc2nc(-c3ccc(CN4CCC(n5c(=O)[nH]c6ccccc65)CC4)cc3)c(-c3ccccc3)nc2c1	.	-21%	-53*	.	?	-14
CCO/N=C(\CC)C1=C(O)CC(c2c(C)cc(C)cc2C)CC1=O (configuration not stated)	.	36%[116 µM]	.	.	?	8
On1ccccc1=S	1µM*	0.28µM*	-140*	0.28µM*	0.32µM*	-47
c1ccc2c(N3CCNCC3)nsc2c1	-9%	?	-70*	17%	i	-11
O=C1CC(c2ccc(Br)cc2)c2c(c3ccccc3oc2=O)O1 (configuration not stated)	23%	-4%	.	15%	i	51*
O=C(c1ccccc1Cl)N1CCC(c2nc3ccccc3s2)CC1	-19%	0%	.	?	?	2
C=CCC1=C(C)C(OC(=O)C2C(C=C(C)C)C2(C)C)CC1=O (configuration not stated)	.	?	.	.	40µM*	-11
Oc1cc(Cl)ccc1Oc1ccc(Cl)cc1Cl	-65%	40µM*!	-10	18µM*	40µM*!	-12
COc1ccc(OC)c(CNC(=O)CCS(=O)(=O)c2ccc3c(c2)oc(=O)n3C)c1	-1%	4%	1	?	i	6
Cc1c(N=Nc2c(O)[nH]c(=S)[nH]c2=O)c(=O)n(-c2ccccc2)n1C	-12%	-18%	-66*	-3%	?	-16
CC1C2Cc3ccc(O)cc3[C@]1(C)CCN2CCc1ccccc1 (some centres not stated)	-12%	-27%	-93*	14%	i	-93
CCC(C)C(C)(COC(N)=O)COC(N)=O (configuration not stated)	.	2%	.	.	i	.
Fc1ccccc1CCNCc1cccc(Cl)c1Cl	-32%	11%	-58*	?	i	-32
N#CC(C#N)=Cc1cc(O)c(O)c(O)c1	.	.	.	.	.	0
COc1cc(=O)n2c(c1C(=O)N(C)Cc1nonc1C)CCN(C(=O)C1C(C)(C)C1(C)C)CC2	.	.	.	.	i	.
CCOC(=O)[C@]12Cc3cc(C)ccc3[C@H]1N(Cc1ccccc1)C(=O)c1cc(F)c(F)cc12	.	18µM*	8	.	16µM*	0
CC(=O)c1ccc2c(c1)N(CCCN(C)C)c1ccccc1S2	-23%	?	-108*	32%	?	-96
O=S(=O)(F)Cc1ccccc1	.	30%	.	.	.	.
CCOP(=O)(OCC)C(C)NC(=O)N(CCCl)N=O (configuration not stated)	.	13%	.	.	.	.
O=C1c2ccccc2C(=O)c2ccccc21	.	3%[25.6 µM]	.	.	i	4
NC(N)=Nc1ccc2[nH]c3c(c2c1)C[C@@]1(O)[C@H]2Cc4ccc(O)c5c4[C@@]1(CCN2CC1CC1)[C@H]3O5	-53%	-10%	-61*	14µM*!	?	-46
CCCCCSc1cc(OC)c(CCNC)cc1OC	10µM*	-12%	?	?	i	-14
SMILES	HepG2 tox	ATXN2 expr inh	D3 antag	TGFb inhibitor	S2 tox	D3 ag
CCN(CC)C(=O)N[C@@H]1C[C@H]2c3cccc4[nH]cc(c34)C[C@@H]2N(C)C1	.	.	.	.	i	.
O=C(Nc1cccc(Br)c1)Oc1cccc2cccnc12	2.8µM*	6.3µM*	-83*	?	?	-24
CCCN1CCO[C@@H]2c3cc(O)ccc3OC[C@@H]21	.	13%	.	.	.	.
ClCCN(CCCl)c1ccc(C=Cc2ccncn2)cc1	-9%	-23%	-14	22%	.	72*
CCN(C(=O)Cn1c(=O)oc2cc(S(=O)(=O)N3CCCCCC3)ccc21)c1cccc(C)c1	-34%	.	.	.	.	-3
CC[C@@]1(O)C(=O)OCc2c1cc1n(c2=O)Cc2cc3c(NC(=O)CN)cccc3nc2-1	-55%	0.34µM*	-3	?	.	-8
Cc1ccc(CN2CCCC(C(=O)c3sccc3C)C2)o1 (configuration not stated)	-16%	-9%	-52*	-12%	i	-24
Cc1cc(Cl)ccc1C(=O)C1CCCN(Cc2ccon2)C1 (configuration not stated)	-12%	-16%	-7	1%	i	-11

Bioassay records as filed in PubChem BioAssay.
